# According to PubChem BioAssay AID624295 (Southern Research Specialized Biocontainment Screening …, 2012):
# Activity calls are given as the source filed them. How the calls were made is not given here.
# Assay: Vero 76 cell cytotoxicity, cytotoxicity control for VEEV inhibitor project, set 6 (AID 624295)
# Settings: Vero 76 cells viability, cytotoxicity counter-screen; series mostly up to 25 µM
row,SMILES,outcome
1,O=c1c2cc([N+](=O)[O-])ccc2nc(CN2CCCCC2)n1-c1ccccc1F,inactive
2,CCN1CCN(Cc2nc3cccc([N+](=O)[O-])c3c(=O)n2-c2ccccc2)CC1,inactive
3,CCN1CCN(Cc2nc3ccc(C(=O)N(C)C)cc3c(=O)n2-c2ccccc2)CC1,inactive
4,CCN1CCN(Cc2nc3ccc([N+](=O)[O-])cc3c(=O)n2-c2cccc(F)c2)CC1,inactive
5,NS(=O)(=O)c1ccc(-n2c(-c3ccccc3)nc3ccc(Br)cc3c2=O)cc1,inactive
6,CCN1CCN(Cc2nc3cc([N+](=O)[O-])ccc3c(=O)n2-c2ccccc2)CC1,inactive
7,CCN1CCN(Cc2nc3ccc([N+](=O)[O-])cc3c(=O)n2-c2ccccc2)CC1,inactive
8,CN1CCN(Cc2nc3ccc([N+](=O)[O-])cc3c(=O)n2-c2ccccc2F)CC1,inactive
9,CCN1CCN(Cc2nc3ccc(I)cc3c(=O)n2-c2ccccc2)CC1,inactive
10,CCN1CCN(Cc2nc3ccc(C(N)=O)cc3c(=O)n2-c2ccccc2)CC1,inactive
11,O=c1c2cc([N+](=O)[O-])ccc2nc(CN2CCNCC2)n1-c1ccccc1,inactive
12,CCN1CCN(Cc2nc3ccc([N+](=O)[O-])cc3c(=O)n2-c2ccc(F)cc2)CC1,inactive
13,CCN1CCN(Cc2nc3ccc([N+](=O)[O-])cc3c(=O)[nH]2)CC1,inactive
14,O=c1c2cc([N+](=O)[O-])ccc2nc(CN2CCNCC2)n1-c1ccccc1F,inactive
15,CCN1CCN(Cc2nc3ccc([N+](=O)[O-])cc3c(=O)n2C(C)C)CC1,inactive
